Measurements from the supplement of paper PMC10981050.
“And” between values parts separate entries of the source, which are not always exact repeats. Equal values may be shown once. Where a name gives a salt, the structure may show the parent alone.

How the values were obtained:
Experiment in all cases: cell viability relative to vehicle control; higher = less cytotoxic
Settings in all cases: 10 µM
K562 = test system: K562
In short: (§1)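 CRISPR-edited mutant clones and isogenic wild-type clones from four leukaemia lines were screened against Selleck bioactive, kinase and epigenetic probe libraries, with identity-inconsistent compounds excluded. Each compound was acoustically dispensed at a single 10 µM dose into 384-well plates holding 2000 cells in 50 µL medium per well. After 48 h the supernatant was removed and CellTiter-Glo luminescence was read. Viability was expressed as percent of the on-plate vehicle control and analysed in Genedata Screener.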

MARIMO = test system: MARIMO
In short: as §1

MOLM14 = test system: MOLM14
In short: as §1

OCI-AML2 = test system: OCI-AML2
In short: as §1

| Compound | cell viability (K562; SRSF2 genotype: SRSF2 P95H/wt) | cell viability (K562; SRSF2 genotype: SRSF2 wt/wt) | cell viability (MARIMO; SRSF2 genotype: SRSF2 P95H/wt) | cell viability (MARIMO; SRSF2 genotype: SRSF2 wt/wt) | cell viability (MOLM14; SRSF2 genotype: SRSF2 P95H/wt) | cell viability (MOLM14; SRSF2 genotype: SRSF2 wt/wt) | cell viability (OCI-AML2; SRSF2 genotype: P95H/wt) | cell viability (OCI-AML2; SRSF2 genotype: wt/wt) |
| --- | --- | --- | --- | --- | --- | --- | --- | --- |
| COc1cc(O)c2c(=O)c(O[C@@H]3O[C@H](CO)[C@@H](O)[C@H](O)[C@H]3O)c(-c3ccc(O[C@@H]4O[C@H](CO)[C@@H](O)[C@H](O)[C@H]4O)cc3)oc2c1 [Complanatuside] | 105% and 101% | 106% | 108% | 104% | 108% | 106% | 107% | 96.2% |
| O=C1NC(=O)C(=Cc2ccc(-c3ccc(F)cc3)o2)S1 (stereo in doubt) | 102% and 101% | 97.1% | 93.1% | 92.5% | 113% | 108% | 94.6% | 95.8% |
| COc1ccccc1OCCN [Carvedilol EP IMpurity E] | 112% and 110% | 113% | 98% | 102% | 103% | 107% | 119% | 117% |
| COCCOc1ccc2c(c1)ncn2-c1ccc2cccc(N3CCC(N)CC3)c2n1 | 72.2% and 70.2% | 63.5% | 2.19% | 1.07% | 0.96% | -0.03% | 0.57% | 3.99% |
| CC1(C)CC(=O)c2c(C(F)(F)F)nn(-c3ccc(C(N)=O)c(N[C@H]4CC[C@H](O)CC4)c3)c2C1 | 23.7% and 29.5% | 27.1% | 30.9% | 25.9% | 3.24% | 4.55% | 13.9% | 21.4% |
| CCCCCCCC/C=C\CCCCCCCCCCCC(=O)O [Erucic acid] | 99.7% and 96.1% | 103% | 101% | 107% | 104% | 107% | 100% | 110% |
| Clc1ccc(CSC(Cn2ccnc2)c2ccc(Cl)cc2Cl)cc1 (stereo not drawn) [Sulconazole Nitrate] | 57.2% and 61.2% | 62.7% | 46.5% | 43.2% | 45.7% | 44.8% | 40% | 45.1% |
| CCCCCCCCCCCCN1CCCCCC1=O [Laurocapram] | 82.4% and 87.5% | 93.1% | 80.5% | 86.3% | 80.8% | 90.8% | 70.4% | 73.7% |
| COc1ccccc1N1CCN(CC(O)COc2cccc3ccccc23)CC1 (stereo not drawn) [Naftopidil Dihydrochloride] | 75.2% and 86.7% | 72.6% | 57% | 65.2% | 58.4% | 60.1% | 71.4% | 74.5% |
| CC[C@H]1OC(=O)[C@H](C)[C@@H](O[C@H]2C[C@@](C)(OC)[C@@H](O)[C@H](C)O2)[C@H](C)[C@@H](O[C@@H]2O[C@H](C)C[C@H](N(C)C)[C@H]2O)[C@](C)(O)C[C@@H](C)CN(C)[C@H](C)[C@@H](O)[C@]1(C)O [Azithromycin] | 90.3% and 86.4% | 89.5% | 83.2% | 90.4% | 92.1% | 89.4% | 75.7% | 82.3% |
| CC(C)c1cc(-c2n[nH]c(=O)n2-c2ccc3c(ccn3C)c2)c(O)cc1O [Ganetespib (STA-9090)] | 21.6% and 26.6% | 28.1% | 31.8% | 27% | 2.31% | 2.65% | 19.4% | 21.1% |
| CC[C@@](C)(Nc1ccnc(-c2c[nH]c3ncccc23)n1)C(=O)NCC(F)(F)F [Decernotinib (VX-509)] | 98.6% and 99.9% | 104% | 95.1% | 96.2% | 88.8% | 106% | 85.1% | 92.2% |
| CC12CCC(CC1=O)C2(C)C (stereo not drawn) [(+)-Camphor] | 94.2% and 102% | 101% | 96.2% | 99.9% | 99.3% | 99.8% | 103% | 92.2% |
| Nc1ncnc2c1ncn2[C@@H]1O[C@H](CO)[C@@H](O)[C@@H]1O [Vidarabine (Vira-A)] | 94.6% and 101% | 97% | 89.9% | 93.4% | 92.5% | 96.1% | 101% | 102% |
| O=c1cc[nH]c(=S)[nH]1 [2-Thiouracil] | 101% and 103% | 100% | 98.6% | 109% | 106% | 106% | 107% | 104% |
| CC1=C(C(=O)OC2CCCCC2)C(c2ccc([N+](=O)[O-])cc2)C2=C(CC(C)(C)CC2=O)N1 (stereo not drawn) | 30.9% and 13.9% | 47.4% | 84.3% | 66% | 10.5% | 13.7% | 52.6% | 43.5% |
| CN1CCN(c2c(F)cc3c(=O)c(C(=O)O)cn4c3c2OCN4C)CC1 [Marbofloxacin] | 100% and 108% | 105% | 102% | 109% | 103% | 100% | 104% | 110% |
| CC(C)[C@H](N)C(=O)OCCOCn1cnc2c(=O)nc(N)[nH]c21 [Valaciclovir HCl] | 100% and 99% | 102% | 101% | 111% | 101% | 101% | 98.7% | 112% |
| c1cncc(CN2CCC(n3ncc4c(N5CCOCC5)nc(-c5ccc6[nH]ccc6c5)nc43)CC2)c1 | 41.8% and 44.3% | 51% | 3.19% | 6.42% | 35% | 25% | 26.2% | 29.1% |
| COc1ccc(C2CC(=O)c3c(O)cc(OC4OC(COC5OC(C)C(O)C(O)C5O)C(O)C(O)C4O)cc3O2)cc1 (stereo not drawn) [Didymin] | 107% and 103% | 112% | 108% | 105% | 106% | 111% | 104% | 103% |
| CCOc1ccc(Cc2cc([C@]34OC[C@](CO)(O3)[C@@H](O)[C@H](O)[C@H]4O)ccc2Cl)cc1 [Ertugliflozin] | 104% and 95.2% | 104% | 104% | 101% | 103% | 102% | 104% | 113% |

| Compound | cell viability (K562; SRSF2 genotype: SRSF2 P95H/wt) | cell viability (K562; SRSF2 genotype: SRSF2 wt/wt) | cell viability (MARIMO; SRSF2 genotype: SRSF2 P95H/wt) | cell viability (MARIMO; SRSF2 genotype: SRSF2 wt/wt) | cell viability (MOLM14; SRSF2 genotype: SRSF2 P95H/wt) | cell viability (MOLM14; SRSF2 genotype: SRSF2 wt/wt) | cell viability (OCI-AML2; SRSF2 genotype: P95H/wt) | cell viability (OCI-AML2; SRSF2 genotype: wt/wt) |
| --- | --- | --- | --- | --- | --- | --- | --- | --- |
| CN(CCNCc1cn(Cc2ccc(Cl)cc2)nn1)CCNc1ccnc2cc(Cl)ccc12 | 2.31% and 5.3% | 6.48% | 28.8% | 34.4% | 2.79% | 0.55% | 0.39% | 0.68% |
| CC(C)C[C@@H]1NC(=O)[C@@H](C(C)C)NC(=O)[C@@H]2CCCN2C(=O)[C@@H](CC(=O)O)NC(=O)[C@@H](Cc2c[nH]c3ccccc23)NC1=O | 101% and 105% | 97% | 101% | 108% | 99% | 101% | 103% | 103% |
| CCOC(=O)C1=C(COCCN)NC(C)=C(C(=O)OC)C1c1ccccc1Cl (stereo not drawn) [Amlodipine (Norvasc)] | 83% and 92.4% | 84.4% | 73.8% | 78.3% | 53.3% | 62.5% | 38.9% | 50% |
| Cc1nc(Nc2ncc(C(=O)Nc3c(C)cccc3Cl)s2)cc(N2CCN(CCO)CC2)n1 [Dasatinib Monohydrate] | 23.6% and 40.6% | 28.3% | 67.5% | 70.5% | 38.8% | 39% | 33.3% | 43.3% |
| CCC(C)C1OC2(CCC1C)CC1CC(CC=C(C)C(OC3CC(OC)C(OC4CC(OC)C(O)C(C)O4)C(C)O3)C(C)C=CC=C3COC4C(O)C(C)=CC(C(=O)O1)C34O)O2 (stereo not drawn) [Ivermectin] | 24.6% and 35% | 26.9% | 25.9% | 22.9% | 21.3% | 18.4% | 4.65% | 7.41% |
| OC1CCC(Oc2cccc3cnc(Nc4ccc5nc[nH]c5c4)nc23)CC1 (stereo not drawn) | 40.6% and 46.8% | 32.7% | 11.5% | 4.14% | 1.38% | 0.57% | 1.67% | 16.3% |
| COc1cc([C@@H]2c3cc4c(cc3[C@@H](O[C@@H]3O[C@@H]5CO[C@@H](c6cccs6)O[C@H]5[C@H](O)[C@H]3O)[C@H]3COC(=O)[C@H]23)OCO4)cc(OC)c1O [Teniposide (Vumon)] | 8.79% and 17.8% | 6.27% | 3.97% | 2.15% | 0.52% | 0.37% | 0.66% | 0.72% |
| O=C(N/N=C/c1ccc(O)c(O)c1)c1cc2ccccc2cc1O [Dynasore] | 88.5% and 89.6% | 96% | 72.8% | 78.7% | 94.2% | 94.4% | 80% | 73% |
| CN(C)CCOC(c1ccccc1)c1ccccc1 [Diphenhydramine HCl (Benadryl)] | 91.2% and 88.2% | 85.9% | 76.8% | 91.7% | 88.3% | 85.8% | 87.8% | 92.3% |
| Nc1ncnc2c1ncn2C1CC(O)C(CO)O1 (stereo not drawn) [2'-Deoxyadenosine monohydrate] | 113% and 106% | 105% | 96.4% | 94.5% | 102% | 99.6% | 95.5% | 96.5% |
| COc1cc(C)c(/C=C/C(C)=C/C=C/C(C)=C/C(=O)O)c(C)c1C [Acitretin] | 87% and 91.6% | 90% | 79.1% | 88.1% | 87.4% | 89.2% | 32.6% | 52% |
| CC(C)(C)C#Cc1cc(N(C(=O)[C@H]2CC[C@H](C)CC2)[C@H]2CC[C@H](O)CC2)c(C(=O)O)s1 [Lomibuvir (VX-222, VCH-222)] | 108% and 102% | 107% | 113% | 115% | 109% | 106% | 124% | 120% |
| CC1(C)CC[C@]2(C(=O)O)CC[C@]3(C)C(=CC[C@@H]4[C@@]5(C)CC[C@H](O)[C@@](C)(CO)[C@@H]5CC[C@]43C)[C@@H]2C1 [Hederagenin] | 103% and 102% | 97.1% | 98.4% | 112% | 106% | 105% | 120% | 107% |
| CC(=O)c1ccc(O)cc1O [2,4-Dihydroxyacetophenone] | 100% and 87% | 86.2% | 93.5% | 99.8% | 96% | 94.1% | 92.3% | 94.8% |
| O=C(NO)c1cccc(C(=O)NCCc2ccccc2)c1 | 91% and 97.1% | 101% | 91.9% | 86.8% | 89.6% | 94.3% | 90.7% | 93.3% |
| Nc1ccc(O)cc1 [4-Aminophenol] | 63.2% and 50.9% | 83.5% | 45.6% | 50% | 12.1% | 23.2% | 3.01% | 12% |
| CC(C)c1nc(CN(C)C(=O)N[C@@H](CCN2CCOCC2)C(=O)N[C@H](CC[C@H](Cc2ccccc2)NC(=O)OCc2cncs2)Cc2ccccc2)cs1 [Cobicistat (GS-9350)] | 88.4% and 101% | 95.7% | 94.7% | 104% | 94.3% | 98.3% | 95% | 83.8% |
| OCCN1C[C@H](O)[C@@H](O)[C@H](O)[C@H]1CO [Miglitol (Glyset)] | 98.3% and 109% | 101% | 106% | 102% | 106% | 106% | 107% | 94.9% |
| CCOC(=O)c1csc(Nc2ccc(Cl)cc2)n1 | 97.1% and 103% | 92.5% | 81% | 92.8% | 111% | 111% | 75.6% | 71.8% |
| COCCCC/C(=N\OCCN)c1ccc(C(F)(F)F)cc1 [Fluvoxamine maleate] | 94.3% and 95.6% | 98.9% | 80.8% | 91.5% | 87.8% | 98% | 93.9% | 88.2% |
